From PubChem BioAssay (Tox21)
Records with an inconclusive call do not appear. A call without a number means that no potency is given here. Calls of active or inactive are those of the source. Calls come from the whole dose curve.

Biological target: Muscarinic acetylcholine receptor M1 (Homo sapiens) (UniProt P11229)
Assay: Cholinergic receptor muscarinic 1 (CHRM1) small molecule antagonists, cell-based qHTS assay (AID 1963588); note: nearly all actives have a fitted effect of over 40% in size
Details: CHRM1-CHO antagonist mode, calcium flux fluorescence; series mostly up to 61.5 µM
Excerpt: National Center for Advancing Translational Sciences [NCATS]
Division of Preclinical Innovation [DPI]
U.S. Environmental Protection Agency [EPA]
National Institutes of Environmental Health Sciences [NIEHS]
National Toxicology Program [NTP]
U.S. Food and Drug Administration [FDA]
The CHRM1 is a muscarinic receptor. This receptor plays a crucial role in learning and memory processes and has long been identified as a promising therapeutic target for the improvement of cognitive decline in Alzheimer's disease (AD). The CHRM1-CHO cell line stably expressing human muscarinic acetylcholine receptor M1 (CHRM1) can be used for screening agonists and antagonists of interactions between CHRM1 and its ligands. The CHRM1-CHO Calcium Flux Assay is a homogeneous fluorescence-based assay for detecting the intracellular calcium level using FDSS kinetic plate reader system.
Tox21 Assay Protocol Summary:
CHRM1-CHO cells were dispensed at 1000 cells/3uL/well in 1536-well black-clear bottom plates using a Multidrop Dispenser. After the assay plates were incubated at a 37 C/5% CO2 incubator for 18 h, 3 uL of Dye Loading Buffer was transferred to the assay plate by a Flying Reagent Dispenser. The assay plates were incubated at 37 C for 1h. For antagonist mode, 23 nL of compounds dissolved in DMSO, positive controls or DMSO only was transferred to the assay plate by a pin tool. After 5 min incubation at room temperature, 1.5 uL of acetylcholine at 50nM was added to each well. The fluorescence intensity in the plates was measured using FDSS 7000EX kinetic plate reader for 3 min at 1 sec intervals. Each test compound was measured at 15 concentrations in three independent runs.

Sequence of Muscarinic acetylcholine receptor M1 (Homo sapiens) (P11229 whole entry, looked up): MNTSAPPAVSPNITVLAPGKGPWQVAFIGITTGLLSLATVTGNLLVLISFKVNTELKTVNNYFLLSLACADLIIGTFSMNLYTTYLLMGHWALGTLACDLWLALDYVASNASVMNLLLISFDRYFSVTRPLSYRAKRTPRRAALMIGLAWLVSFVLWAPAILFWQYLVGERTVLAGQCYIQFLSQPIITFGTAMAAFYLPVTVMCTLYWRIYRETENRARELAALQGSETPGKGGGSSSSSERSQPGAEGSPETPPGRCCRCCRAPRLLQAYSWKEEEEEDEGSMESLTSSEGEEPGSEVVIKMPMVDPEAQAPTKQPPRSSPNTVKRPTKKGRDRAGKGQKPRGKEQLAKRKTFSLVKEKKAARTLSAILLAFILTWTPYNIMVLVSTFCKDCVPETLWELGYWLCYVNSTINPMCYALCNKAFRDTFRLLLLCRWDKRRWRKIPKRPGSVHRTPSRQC

Structure (SMILES) | Potency | activity, negative = inhibition
ClC(Cl)(Cl)c1ccc(C(Cl)(Cl)Cl)cc1 | inactive | –
COc1cccc2sc(N)nc12 | inactive | –
NNC(=O)CCCCC(=O)NN | inactive | –
CNC(=O)C(c1ccccc1)c1ccccc1 | inactive | –
c1ccc(-c2nc3ccccc3[nH]2)cc1 | inactive | –
O=[N+]([O-])c1cc(C2CCCCC2)c(O)c([N+](=O)[O-])c1 | inactive | –
Nc1ccc(N)c([N+](=O)[O-])c1 | inactive | –
CCSCC | inactive | –
Nc1ccc(O)c(N)c1 | inactive | –
CCc1cc(C(C)(C)C)c(O)c(C(C)(C)C)c1 | inactive | –
CCN(CC)c1ccc2c(c1)Oc1cc(N(CC)CC)ccc1C21OC(=O)c2ccccc21 | inactive | –
CC1=CCC(C(C)C)C=C1 (stereo not given) | inactive | –
O=C(O)Cc1ccc(Cl)cc1Cl | inactive | –
CCCNCCC | inactive | –
CCCCCCCCS(=O)C(C)Cc1ccc2c(c1)OCO2 (stereo not given) | inactive | –
S=C([S-])NCCNC(=S)[S-].[Mn+2] | inactive | –
Cc1coc2ccccc2c1=O | inactive | –
CCCCCCOC(=O)c1ccc(O)cc1 | inactive | –
CCc1cccc(N(C)C(N)=Nc2cccc3ccccc23)c1 | inactive | –
O=C1CCCCC1C1CCCCC1 (stereo not given) | inactive | –

Structure (SMILES) | Potency | activity, negative = inhibition
NC(N)=NCCC[C@H](N)C(=O)O | – | -1.41% [at 5.58 µM] (inactive)
C=CC(=O)OCC1CC2CC1C1CCC(COC(=O)C=C)C21 (stereo not given) | inactive | –
OCCOCC#CCOCCO | inactive | –
Nc1cccc(O)c1 | inactive | –
CCOc1nc2cccc(C(=O)OC(C)OC(=O)OC3CCCCC3)c2n1Cc1ccc(-c2ccccc2-c2nn[nH]n2)cc1 (stereo not given) | inactive | –
CSc1ccc(C=O)cc1 | inactive | –
Nc1ccc(F)cc1 | inactive | –
CCCCCCCCCCCCC1CO1 (stereo not given) | inactive | –
CC(C)=CCC[C@](C)(O)[C@@H]1CC=C(C)CC1 | inactive | –
CCOc1ccc(O)cc1 | inactive | –
CC(C)c1ccc(O)c(C(C)C)c1 | inactive | –
CCCCCCC(C)Nc1ccc(Nc2ccccc2)cc1 (stereo not given) | inactive | –
O=C(NOCC1CC1)c1ccc(F)c(F)c1Nc1ccc(I)cc1Cl | inactive | –
CC(C)=CC(C)(C)C | inactive | –
O=C(c1ccccc1)C1CCC1 | inactive | –
C=C1CC[C@H]2C[C@@H]1C2(C)C | inactive | –
Cc1cc(=O)oc2cc(N(C)C)ccc12 | inactive | –
COc1cc(C)nc(-n2nc(C)cc2OC)n1 | inactive | –
COC(=O)Nc1nc2ccc(C(=O)C3CC3)cc2[nH]1 | inactive | –
Cc1cc(O)ccc1O | inactive | –
